Measurements taken from PubChem BioAssay (EPA / NIEHS).
Records with an inconclusive call do not appear. Where a structure was tested more than once in an assay, its records may differ in their call. The source made the active and inactive calls. The calls were made as follows, unless noted: active = hit-call score of the fitted dose curve at least 0.9, where 1 is the maximum; inactive = score below 0.9.

Key:
[1] = read-out: Interleukin-8 (IL8), CXCL8 (gene 3576); assay: BSK_3C_IL8: BioMAP Diversity Plus: 3C Assay for Interleukin-8 (IL8) Biomarker Activity (AID 2283020); settings: primary human endothelial cells (HUVEC); actives raise or lower the signal
Summary of the method: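 ELISA read-out of IL-8 from human umbilical vein endothelium, measured 24 h after chemical dosing. Activity is expressed relative to DMSO negative control, with both increases and decreases fitted.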

[2] = read-out: Monokine induced gamma interferon (MIG), CXCL9 (gene 4283); assay: BSK_3C_MIG: BioMAP Diversity Plus: 3C Assay for Monokine induced gamma interferon (MIG) Biomarker Activity (AID 2283021); settings: primary human endothelial cells (HUVEC); actives raise or lower the signal
Summary of the method: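 Read-out is ELISA detection of MIG on human umbilical vein endothelial cells, taken 24 h after dosing. Gain or loss of signal was scored relative to DMSO controls using bidirectional curve fitting.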

[3] = target: human Vitamin D Receptor (VDR), VDR (gene 7421) (UniProt P11473); assay: ATG_VDR_TRANS: Attagene TRANS-FACTORIAL HepG2 Assay for human Vitamin D Receptor (VDR) (AID 2283022; active = hit-call score of the fitted dose curve at least 0.9, where 1 is the maximum)
human Vitamin D Receptor (VDR), VDR (gene 7421), sequence (P11473 whole entry, looked up, the tested form may be a part): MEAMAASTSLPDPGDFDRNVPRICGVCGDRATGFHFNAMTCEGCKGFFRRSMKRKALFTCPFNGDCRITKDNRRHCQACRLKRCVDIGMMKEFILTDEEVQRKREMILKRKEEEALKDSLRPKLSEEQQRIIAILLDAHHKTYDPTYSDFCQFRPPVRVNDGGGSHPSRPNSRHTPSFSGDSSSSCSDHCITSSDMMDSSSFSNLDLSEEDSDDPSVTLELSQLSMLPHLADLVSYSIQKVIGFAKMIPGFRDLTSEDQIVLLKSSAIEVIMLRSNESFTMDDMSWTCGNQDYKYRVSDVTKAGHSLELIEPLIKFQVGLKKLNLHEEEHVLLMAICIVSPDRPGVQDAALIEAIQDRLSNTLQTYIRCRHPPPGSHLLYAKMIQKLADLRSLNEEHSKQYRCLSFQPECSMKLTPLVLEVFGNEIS
Summary of the method: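 Steps: transfect HepG2 with GAL4-UAS-driven reporter constructs; dose compounds 24 h; isolate RNA, reverse-transcribe, PCR-amplify with 6-FAM-labelled primer extension and HpaI digestion; quantify fragments by capillary electrophoresis relative to DMSO.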

[4] = BSK_3C_SRB: Viability Assessment in the BioMAP Diversity Plus: 3C Assay (AID 2283023); settings: primary human endothelial cells (HUVEC);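 also: fitted both ways against DMSO so a hit may be signal rise or drop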
Summary of the method: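 Absorbance at 560 nm of sulforhodamine B-stained (0.1%) total protein served as a cytotoxicity readout in human umbilical vein endothelial cells, 24 h after chemical treatment. Signal was fitted bidirectionally relative to DMSO.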

[5] = read-out: Matrix Metallopeptidase 1 (MMP1), MMP1 (gene 4312); assay: BSK_BE3C_MMP1: BioMAP Diversity Plus: BE3C Assay for Matrix Metallopeptidase 1 (MMP1) Biomarker Activity (AID 2283024); settings: primary human bronchial epithelial cells; actives raise or lower the signal
Summary of the method: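 Human bronchial epithelial cells (BE3C system) exposed to compound for 24 h; MMP1 then quantified by ELISA. Activity was fitted in both directions relative to DMSO.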

[6] = BSK_3C_Vis: BioMAP Diversity Plus: 3C Assay for Morphology Visualization (AID 2283025); settings: primary human endothelial cells (HUVEC);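 also: fitted both ways so gain or loss versus DMSO counts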
Summary of the method: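 Chemicals were added to primary human umbilical vein endothelium, cells were incubated 24 h, and morphology was then visualized by light microscopy. Gain or loss of signal was fitted bidirectionally relative to DMSO.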

[7] = read-out: Pselectin, SELP (gene 6403); assay: BSK_4H_Pselectin: BioMAP Diversity Plus: 4H Assay for Pselectin Biomarker Activity (AID 2283026); settings: primary human endothelial cells (HUVEC); actives raise or lower the signal
Summary of the method: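 ELISA read-out of P-selectin on human umbilical vein endothelium after 24 h of dosing. Values derive from bidirectional fitting relative to DMSO. Parallel SRB protein staining flagged overt cytotoxicity.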

[8] = BSK_4H_SRB: Viability Assessment in the BioMAP Diversity Plus: 4H Assay (AID 2283027); settings: primary human endothelial cells (HUVEC);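 also: cells exposed to compound for 24 h before staining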
Summary of the method: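 Human umbilical vein endothelial cells, 24 h after chemical dosing; total protein measured by 0.1% sulforhodamine B staining after 10% TCA fixation, read at 560 nm. Bidirectional fitting against DMSO.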

[9] = BSK_BE3C_SRB: Viability Assessment in the BioMAP Diversity Plus: BE3C Assay (AID 2283028); settings: primary human bronchial epithelial cells
Summary of the method: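 Cells (human bronchial epithelial, primary) are treated with chemicals, and after 24 h the parallel cultures are fixed in 10% TCA. These are then stained with 0.1% SRB and read at 560 nm. Gain or loss of signal is fitted relative to DMSO.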

[10] = read-out: Thrombomodulin, THBD (gene 7056); assay: BSK_3C_Thrombomodulin: BioMAP Diversity Plus: 3C Assay for Thrombomodulin Biomarker Activity (AID 2283029); settings: primary human endothelial cells (HUVEC); actives raise or lower the signal
Summary of the method: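 Read-out is ELISA of thrombomodulin on human umbilical vein endothelium 24 h after chemical dosing. Gain or loss of signal is scored relative to DMSO. Overt cytotoxicity is checked in parallel cultures by sulforhodamine B staining.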

[11] = read-out: Urokinase-type plasminogen activator receptor (uPAR), PLAUR (gene 5329); assay: BSK_4H_uPAR: BioMAP Diversity Plus: 4H Assay for Urokinase-type plasminogen activator receptor (uPAR) Biomarker Activity (AID 2283030); settings: primary human endothelial cells (HUVEC); actives raise or lower the signal
Summary of the method: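 Cell-surface uPAR ELISA signal, measured 24 h after dosing human umbilical vein endothelial cells, was analyzed with bidirectional fitting relative to DMSO. Parallel SRB staining of total protein tracked overt cytotoxicity.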

[12] = read-out: Vascular endothelial growth factor receptor 2 (Homo sapiens) (UniProt P35968); assay: BSK_4H_VEGFRII: BioMAP Diversity Plus: 4H Assay for Vascular endothelial growth factor receptor 2 (VEGFR2) Biomarker Activity (AID 2283031); settings: primary human endothelial cells (HUVEC); actives raise or lower the signal
Summary of the method: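 ELISA read-out of VEGFRII in primary human umbilical vein endothelium, taken 24 h after chemical treatment. Responses are expressed relative to DMSO, with bidirectional fitting.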

[13] = read-out: Human Leukocyte Antigen - DR isotype (HLADR), HLA-DRA (gene 3122); assay: BSK_BE3C_HLADR: BioMAP Diversity Plus: BE3C Assay for Human Leukocyte Antigen - DR isotype (HLADR) Biomarker Activity (AID 2283032); settings: primary human bronchial epithelial cells; actives raise or lower the signal
Summary of the method: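 ELISA read-out of HLA-DR on human lung bronchial epithelial primary cells, measured 24 h post-dosing. Both increases and decreases were scored relative to DMSO vehicle.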

[14] = read-out: Vascular cell adhesion molecule 1 (VCAM1), VCAM1 (gene 7412); assay: BSK_4H_VCAM1: BioMAP Diversity Plus: 4H Assay for Vascular cell adhesion molecule 1 (VCAM1) Biomarker Activity (AID 2283033); settings: primary human endothelial cells (HUVEC); actives raise or lower the signal;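 also: cell-surface VCAM-1 protein measured by ELISA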
Summary of the method: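 ELISA read-out of VCAM-1 on human umbilical vein endothelium 24 hours after chemical dosing; gain or loss of signal was fitted relative to DMSO, with sulforhodamine B staining of parallel cultures flagging overt cytotoxicity.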

[15] = read-out: Interferon-gamma inducible Protein 10 (IP10), CXCL10 (gene 3627); assay: BSK_BE3C_IP10: BioMAP Diversity Plus: BE3C Assay for Interferon-gamma inducible Protein 10 (IP10) Biomarker Activity (AID 2283034); settings: primary human bronchial epithelial cells; actives raise or lower the signal
Summary of the method: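 Chemical is dosed onto human lung bronchial epithelial primary cells, cultures are incubated 24 h, and IP-10 is then quantified by ELISA. Gain or loss of signal is fitted in both directions relative to DMSO.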

[16] = read-out: Monokine induced gamma interferon (MIG), CXCL9 (gene 4283); assay: BSK_BE3C_MIG: BioMAP Diversity Plus: BE3C Assay for Monokine induced gamma interferon (MIG) Biomarker Activity (AID 2283035); settings: primary human bronchial epithelial cells; actives raise or lower the signal;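 also: MIG protein measured by ELISA in BE3C cultures after 24 h of dosing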
Summary of the method: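 Primary human bronchial epithelial cells treated for 24 h; MIG levels measured by ELISA, fitted bidirectionally versus DMSO. Parallel SRB total-protein staining assessed cytotoxicity.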

[17] = read-out: Transforming growth factor beta 1 (TGFb1), TGFB1 (gene 7040); assay: BSK_BE3C_TGFb1: BioMAP Diversity Plus: BE3C Assay for Transforming growth factor beta 1 (TGFb1) Biomarker Activity (AID 2283036;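 also: TGF-b1 protein level measured by ELISA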); settings: primary human bronchial epithelial cells; actives raise or lower the signal
Summary of the method: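 Primary human lung bronchial epithelial cells; compound exposure 24 h; TGF-b1 by ELISA; bidirectional fit, DMSO baseline. Parallel SRB total-protein staining for cytotoxicity.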

[18] = read-out: Plasminogen activator inhibitor-1 (PAI1), SERPINE1 (gene 5054); assay: BSK_BE3C_PAI1: BioMAP Diversity Plus: BE3C Assay for Plasminogen activator inhibitor-1 (PAI1) Biomarker Activity (AID 2283037); settings: primary human bronchial epithelial cells; actives raise or lower the signal
Summary of the method: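 Primary human lung bronchial epithelial cells; chemical dosing; 24 h; PAI-1 measured by ELISA; bidirectional fit referenced to DMSO as negative control.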

[19] = read-out: urokinase plasminogen activator (uPA), PLAU (gene 5328); assay: BSK_BE3C_uPA: BioMAP Diversity Plus: BE3C Assay for urokinase plasminogen activator (uPA) Biomarker Activity (AID 2283038); settings: primary human bronchial epithelial cells; actives raise or lower the signal;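 also: uPA protein level quantified by ELISA in cell cultures; uPA read one day after compound addition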
Summary of the method: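 Bronchial epithelial cells (human, primary); chemical 24 h; uPA by ELISA; bidirectional fit vs DMSO. SRB (0.1%, after 10% TCA fixation, 560 nm) in parallel cultures for cytotoxicity.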

[20] = read-out: Urokinase-type plasminogen activator receptor (uPAR), PLAUR (gene 5329); assay: BSK_BE3C_uPAR: BioMAP Diversity Plus: BE3C Assay for Urokinase-type plasminogen activator receptor (uPAR) Biomarker Activity (AID 2283039); settings: primary human bronchial epithelial cells; actives raise or lower the signal;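 also: cells exposed to compound for one day before measurement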
Summary of the method: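 Human bronchial epithelial primary cells; chemical exposure 24 h; uPAR by ELISA; bidirectional fit vs DMSO control.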

Measured: AC50

OC[C@H]1O[C@@H]2O[C@H]3[C@H](O)[C@@H](O)[C@@H](O[C@H]4[C@H](O)[C@@H](O)[C@@H](O[C@H]5[C@H](O)[C@@H](O)[C@@H](O[C@H]6[C@H](O)[C@@H](O)[C@@H](O[C@H]7[C@H](O)[C@@H](O)[C@@H](O[C@H]1[C@H](O)[C@H]2O)O[C@@H]7CO)O[C@@H]6CO)O[C@@H]5CO)O[C@@H]4CO)O[C@@H]3CO
inactive: all assays above

CCCCCCOC(=O)CC(CC(=O)OCCCCCC)(OC(=O)CCC)C(=O)OCCCCCC
inactive: all assays above

C[C@@H](Oc1ccc(CNC(=O)c2cccnc2Oc2ccc3c(c2)OCO3)c(F)c1)C(=O)O
not listed: [3]
inactive: all other assays above

OCCC(F)(F)C(F)(F)C(F)(F)C(F)(F)F
not listed: [6] | [17]
inactive: all other assays above

S=P(N1CC1)(N1CC1)N1CC1
inactive: all assays above

O=C(Cl)C(F)(F)C(F)(F)C(F)(F)C(=O)Cl
inactive: [1] | [2] | [3] | [4] | [5] | [7] | [8] | [9] | [10] | [11] | [12] | [13] | [14] | [15] | [16] | [18] | [19] | [20]
active: [18] 12.2 µM

FC(F)(F)C(F)(F)C(F)(F)C(F)(F)C(F)(F)C(F)(F)I
not listed: [6] | [17]
inactive: all other assays above
